Experimental data as given in the antibiotic and cytotoxicity screens of Wong et al. (2023).
Hit rate of the full screen: of about 39,000 compounds, about 3,300 (8.5%) were called active. This is one part of a sample in which actives are shown more often than they occur.

The compounds below were run on HepG2 (assay: cytotoxicity call (relative viability < 0.9)). Settings: 10 µM.

**Q.** For `C[C@@H]1CCCCO[C@H](CN(C)S(=O)(=O)c2ccccc2)[C@H](C)CN([C@@H](C)CO)C(=O)c2cc(NC(=O)CCC(F)(F)F)ccc2O1`, which cytotoxicity call is on record?
**A.** inactive

**Q.** With `C[C@@H]1CCCCO[C@@H](CN(C)Cc2ccccc2)[C@H](C)CN([C@H](C)CO)C(=O)c2cc(NC(=O)C3CCCCC3)ccc2O1` as the compound, how does the cytotoxicity call read?
**A.** inactive

**Q.** With `C[C@@H]1CN([C@H](C)CO)C(=O)Cc2cc(NC(=O)Cc3cn(C)c4ccccc34)ccc2O[C@@H]1CN(C)C(=O)Nc1cccc2ccccc12` as the compound, how does the cytotoxicity call read?
**A.** inactive

**Q.** How did the cytotoxicity call turn out when `C=CC[C@H](CC(=O)N[C@@H](CO)Cc1ccccc1)C(=O)N[C@@H](COC(=O)[C@@H](CC=C)Cc1ccc(F)cc1)Cc1ccccc1` was run?
**A.** inactive

**Q.** Which cytotoxicity call does the source give for `CN(CC(=O)NCc1ccccn1)S(=O)(=O)c1cc(Br)cnc1N` here?
**A.** active

**Q.** With `C[C@H]1CCCCO[C@H](CN(C)Cc2ccccc2)[C@@H](C)CN([C@@H](C)CO)C(=O)c2cc(NC(=O)Nc3ccccc3)ccc2O1` as the compound, how does the cytotoxicity call read?
**A.** inactive

**Q.** `C[C@@H]1CN([C@@H](C)CO)C(=O)c2cccc(NS(=O)(=O)c3ccc(Cl)cc3)c2O[C@@H]1CN(C)C(=O)Nc1ccc(C(F)(F)F)cc1` was tested. Which cytotoxicity call did it give?
**A.** active

**Q.** For `C[C@H]1CN([C@@H](C)CO)C(=O)Cc2cc(NC(=O)CCN3CCOCC3)ccc2O[C@@H]1CN(C)S(=O)(=O)c1ccc(Cl)cc1`, which cytotoxicity call is on record?
**A.** inactive

**Q.** With `C[C@@H]1CN([C@H](C)CO)C(=O)c2cc(NC(=O)Cc3ccccc3)ccc2O[C@@H](C)CCCCO[C@@H]1CN(C)S(=O)(=O)c1ccc(F)cc1` as the compound, how does the cytotoxicity call read?
**A.** inactive

**Q.** `COCCOC(=O)N1C(=O)[C@@]2(c3cc(C#CC4=CCCCC4)ccc31)[C@H](c1ccccc1OCCO)N1[C@H](c3ccccc3)[C@H](c3ccccc3)OC(=O)[C@H]1[C@@H]2C(=O)N1CCc2cc(OC)c(OC)cc2C1` was tested. Which cytotoxicity call did it give?
**A.** inactive

**Q.** Which cytotoxicity call does the source give for `Cc1ccc(S(=O)(=O)Nc2cccc3c2O[C@@H](CN(C)Cc2ccc(Cl)c(Cl)c2)[C@@H](C)CN([C@H](C)CO)C3=O)cc1` here?
**A.** inactive

**Q.** Which cytotoxicity call does the source give for `C[C@H]1CN([C@@H](C)CO)C(=O)Cc2cc(NC(=O)CCN3CCOCC3)ccc2O[C@H]1CN(C)Cc1ccc(C(=O)Nc2ccccc2N)cc1` here?
**A.** inactive

**Q.** `C=CC(C1=CC(=O)C(OC)=CC1=O)c1ccc(OC)cc1` (centres undefined) was tested. Which cytotoxicity call did it give?
**A.** active

**Q.** For `CC(C)NC(=O)Nc1ccc2c(c1)CC(=O)N([C@H](C)CO)C[C@@H](C)[C@H](CN(C)C(=O)NC1CCCCC1)O2`, which cytotoxicity call is on record?
**A.** inactive

**Q.** With `C[C@H]1CN([C@@H](C)CO)C(=O)Cc2cc(NC(=O)Cn3cnnn3)ccc2O[C@@H]1CN(C)Cc1ccc(Cl)c(Cl)c1` as the compound, how does the cytotoxicity call read?
**A.** inactive

**Q.** How did the cytotoxicity call turn out when `CN(C)C(=O)C[C@@H]1CC[C@H]2[C@H](COc3ccc(NS(=O)(=O)c4cccc(F)c4)cc3C(=O)N2C)O1` was run?
**A.** inactive

**Q.** Which cytotoxicity call does the source give for `Cc1ccc(S(=O)(=O)N(C)C[C@@H]2Oc3ncc(-c4ccncc4)cc3C(=O)N([C@H](C)CO)C[C@H]2C)cc1` here?
**A.** inactive

**Q.** How did the cytotoxicity call turn out when `C[C@@H]1CCCCO[C@@H](CN(C)Cc2ccc(C(F)(F)F)cc2)[C@H](C)CN([C@H](C)CO)C(=O)c2cc(NS(=O)(=O)c3cn(C)cn3)ccc2O1` was run?
**A.** inactive

**Q.** Which cytotoxicity call does the source give for `C[C@H]1CCCCO[C@H](CN(C)Cc2ccc(C(F)(F)F)cc2)[C@@H](C)CN([C@@H](C)CO)C(=O)c2cc(NC(=O)CCC(F)(F)F)ccc2O1` here?
**A.** active

**Q.** `O=C(C[C@@H]1C[C@H]2c3cc(NS(=O)(=O)c4ccc(F)cc4)ccc3O[C@H]2[C@H](CO)O1)NCc1ccccc1` was tested. Which cytotoxicity call did it give?
**A.** inactive

**Q.** `COc1cc2c(N3CCN(C(=O)Nc4ccc(OC(C)C)cc4)CC3)ncnc2cc1OCCCN1CCCCC1` was tested. Which cytotoxicity call did it give?
**A.** inactive

**Q.** With `Cc1c(C(=O)O)sc(=O)n1C` as the compound, how does the cytotoxicity call read?
**A.** inactive

**Q.** With `COc1ccc(CN(C)C[C@@H]2Oc3ccc(NC(=O)CCN4CCOCC4)cc3C(=O)N([C@@H](C)CO)C[C@H]2C)cc1` as the compound, how does the cytotoxicity call read?
**A.** inactive

**Q.** With `C[C@@H]1CCCCO[C@@H](CN(C)C(=O)Nc2cccc3ccccc23)[C@@H](C)CN([C@H](C)CO)C(=O)c2cc(NC(=O)C3CCCCC3)ccc2O1` as the compound, how does the cytotoxicity call read?
**A.** inactive

**Q.** With `C[C@@H]1CCCCO[C@H](CN(C)C(=O)c2ccccc2)[C@@H](C)CN([C@@H](C)CO)C(=O)c2cc(NC(=O)Cc3ccccc3)ccc2O1` as the compound, how does the cytotoxicity call read?
**A.** inactive

**Q.** How did the cytotoxicity call turn out when `CC(C)NC(=O)N(C)C[C@H]1Oc2ccc(NC(=O)CCN3CCOCC3)cc2CC(=O)N([C@@H](C)CO)C[C@H]1C` was run?
**A.** inactive

**Q.** With `O=S(=O)(NCCCN(CCCc1ccccc1)CCCc1ccccc1)c1cccc2cnccc12` as the compound, how does the cytotoxicity call read?
**A.** inactive

**Q.** `C[C@@H]1CN([C@@H](C)CO)C(=O)c2cccc(NC(=O)c3nc4ccccc4s3)c2O[C@@H]1CN(C)C(=O)Nc1ccc(F)cc1` was tested. Which cytotoxicity call did it give?
**A.** active

**Q.** With `C[C@@H]1CN([C@@H](C)CO)C(=O)c2cc(NC(=O)NC3CCCCC3)ccc2O[C@@H](C)CCCCO[C@@H]1CN(C)Cc1ccc(C(F)(F)F)cc1` as the compound, how does the cytotoxicity call read?
**A.** inactive

**Q.** With `C[C@@H]1CN([C@@H](C)CO)C(=O)c2cc(C#C[C@@H](C)O)cnc2O[C@@H]1CN(C)C(=O)CN1CCOCC1` as the compound, how does the cytotoxicity call read?
**A.** inactive

**Q.** Which cytotoxicity call does the source give for `O=c1[nH]cc(S(=O)(=O)N2CCN(c3ccccc3F)CC2)c(=O)[nH]1` here?
**A.** inactive

**Q.** For `Cc1noc(C)c1NC(=O)Nc1cccc2c1O[C@@H](CN(C)Cc1ccc(Cl)c(Cl)c1)[C@@H](C)CN([C@@H](C)CO)C2=O`, which cytotoxicity call is on record?
**A.** inactive

**Q.** How did the cytotoxicity call turn out when `C[C@H]1CN([C@@H](C)CO)S(=O)(=O)c2ccc(-c3ccncc3)cc2O[C@H]1CN(C)Cc1ccc(Oc2ccccc2)cc1` was run?
**A.** inactive

**Q.** Which cytotoxicity call does the source give for `Cc1ccc(S(=O)(=O)Nc2ccc3c(c2)CC(=O)N([C@H](C)CO)C[C@@H](C)[C@@H](CN(C)Cc2ccncc2)O3)cc1` here?
**A.** active

**Q.** With `C[C@H]1CCCCO[C@H](CN(C)S(C)(=O)=O)[C@@H](C)CN([C@@H](C)CO)C(=O)c2cc(NS(C)(=O)=O)ccc2O1` as the compound, how does the cytotoxicity call read?
**A.** inactive

**Q.** How did the cytotoxicity call turn out when `CCCNC(=O)N1C[C@]2(CN(C2)S(=O)(=O)c2ccc(cc2)OC)c2c(n(c3cc(ccc23)OC)C)[C@@H]1CO` was run?
**A.** inactive

**Q.** How did the cytotoxicity call turn out when `Cc1ccc(S(=O)(=O)Nc2ccc3c(c2)C(=O)N([C@@H](C)CO)C[C@H](C)[C@H](CN(C)CC2CCCCC2)OCCCC[C@@H](C)O3)cc1` was run?
**A.** inactive

**Q.** `COc1ccc(cc1)S(=O)(=O)N1CC[C@]2(CC1)CN([C@H](CO)c1c2c2ccc(cc2n1C)OC)C(=O)CN(C)C` was tested. Which cytotoxicity call did it give?
**A.** active

**Q.** With `C[C@@H]1CN([C@@H](C)CO)C(=O)c2cc(NS(=O)(=O)c3ccccc3)ccc2O[C@@H](C)CCCCO[C@H]1CN(C)Cc1ccc(C(=O)O)cc1` as the compound, how does the cytotoxicity call read?
**A.** inactive
